Drawing on PubChem BioAssay (Tox21), this text covers Potency, outcome and max activation for 8 compounds.

Molecules are shown by their SMILES. “And” between values parts separate entries of the source, which are not always exact repeats. Equal values may be shown once. Records with an inconclusive call do not appear. A structure can be active in one record and inactive in another. The source made the active and inactive calls. Unless noted, calls follow the shape of the dose curve; as a rule, active = well fitted curve in the direction sought with a large enough effect in the repeat runs; inconclusive = weak or mixed curves; inactive = no such curve, though single readings can be large; an effect the other way counts as inactive or inconclusive.

Experiment [1] is described as follows: qHTS assay to identify small molecule agonists of the estrogen receptor alpha (ER-alpha) signaling pathway in the presence of an antagonist - cell viability counter screen (AID 1259386).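 Also: cells exposed to compounds for 22 h at 37 °C before the viability read; nearly all actives have a fitted effect of over 30% in size.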 Also: potency is read from the fitted curve at half-maximal effect. The method in brief:
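Cell viability in VM7Luc4E2 cells (endogenous full-length ER-alpha) measured by CellTiter-Fluor fluorescence in the same wells as the luciferase screen. Cells pre-cultured 5 days in charcoal-stripped serum, then treated 22 h with compounds at 15 concentrations plus 10.0nM ICI-182,780.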
On the technique in general: Quantitative high-throughput screening tests each substance at several concentrations.

The target of experiment [2] is Progesterone receptor (Homo sapiens) (UniProt P06401). Briefly: qHTS assay to identify small molecule agonists of the progesterone receptor (PR) signaling pathway (AID 1346784; calls by dose curve; also: nearly all actives have a fitted effect of over 30% in size; also: potency is read from the fitted curve at half-maximal effect). An outline of the steps: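 The screen uses PR-UAS-bla HEK 293T cells in charcoal-stripped serum (2%). Compounds are applied for 16 hr at 37C after a 6 hr pre-incubation, and reporter activity is detected with a FRET beta-lactamase substrate after 2 hr at room temperature.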

Experiment [3] shares this target. Nature of the experiment: qHTS assay to identify small molecule antagonists of the progesterone receptor (PR) signaling pathway (AID 1346795; active = well fitted inhibition curve with a large enough effect in the signal ratio in the repeat runs, not every such curve was filed as active; the % refers to the signal ratio). An outline of the steps:
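After 6 hr plating at 37C in 2% stripped-serum medium, PR-UAS-bla HEK293T cells got compounds, then 1 nM R5020. Sixteen hours later, LiveBLAzer substrate was applied for 2 hr at room temperature and fluorescence was recorded.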

Experiment [4] in a line: qHTS assay to identify small molecule antagonists of the progesterone receptor (PR) signaling pathway - cell viability counter screen (AID 1346798). Also: series mostly up to about 92 µM; nearly all actives have a fitted effect of over 50% in size. The method in brief:
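Viability was determined by ATP-based luminescence (CellTiter-Glo) in PR-UAS-bla HEK293T cells cultured in 2% charcoal-stripped serum and incubated 16 hr with compounds under R5020 stimulation.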

Experiment [5] is described as follows: qHTS assay to identify small molecule agonists of the progesterone receptor (PR) signaling pathway - cell viability counter screen (AID 1346799; calls by dose curve; also: nearly all actives have a fitted effect of over 45% in size). The method in brief:
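Viability was scored by ATP luminescence (CellTiter-Glo, 30 min, room temperature) in the same wells used for the reporter readout, after 16 hr compound exposure of PR-UAS-bla HEK293T cells.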

A short description of experiment [6]: qHTS assay to identify small molecule antagonists of the TGF-beta/Smad signaling pathway - cell viability counter screen (AID 1346824). Also: nearly all actives have a fitted effect of over 50% in size. An outline of the steps:
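SBE-bla HEK 293T cells, incubated overnight, then compound plus 0.25 ng/mL TGF-beta1 (stock added) for 5 hr at 37 C. Viability was read in the same wells by CellTiter-Glo luminescence after 30 min at room temperature.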

Experiment [7] in a line: qHTS assay to identify small molecule agonists of the TGF-beta/Smad signaling pathway - cell viability counter screen (AID 1346829). Also: top concentration of the series differs between compounds; nearly all actives have a fitted effect of over 45% in size. An outline of the steps:
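Luminescence from CellTiter-Glo, read after a 30 min room-temperature incubation, gives cell viability of SBE-bla HEK 293T cells treated 5 hr with compounds at 37 C.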

Experiment [8] can be described thus: qHTS assay to identify small molecule agonists of the TGF-beta/Smad signaling pathway (AID 1346859; active = well fitted activation curve with a large enough effect in the signal ratio in the repeat runs, not every such curve was filed as active; the % refers to the signal ratio; also: series mostly up to about 77 µM). The method in brief:
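Dual-wavelength fluorescence (460/530 nm emission) quantified beta-lactamase expression under the Smad binding element in HEK 293T cells following 5 hr compound treatment at 37 C.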

For experiment [9], the target named is Thyrotropin-releasing hormone receptor (Homo sapiens) (UniProt P34981). Nature of the experiment: qHTS assay to identify small molecule agonists of the thyrotropin-releasing hormone receptor (TRHR) signaling pathway (AID 1346891; calls by dose curve;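 also: HEK293 cells expressing TRHR with calcium dye readout; series mostly up to about 58 µM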). An outline of the steps:
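Kinetic fluorescence (3 min, 1 s intervals) reported intracellular calcium after compound transfer onto TRHR-Hek293 cells pre-loaded with dye for 2 h at 37 °C.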

Experiment [10] in a line: Human pregnane X receptor (PXR) small molecule agonists, qHTS cell viability counter screen (AID 1346977). Also: nearly all actives have a fitted effect of over 50% in size. Also: potency is read from the fitted curve at half-maximal effect. An outline of the steps: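 HepG2 cells stably carrying the PXR-Luc reporter are cultured with 5% charcoal-stripped FBS and treated with compounds for 24hr. CellTiter-Fluor is added at 23hr and fluorescence is read after 1hr.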
Experiment [11] in a line: Caspase-3/7 induction in HepG2 cells by small molecules, qHTS assay (AID 1346978). Also: nearly all actives have a fitted effect of over 15% in size. An outline of the steps:
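Wild-type HepG2 cells, 2,000/well, settled 5 hr at 37 C and 5% CO2, then compound-treated for 17 hr; caspase-3/7 activity read by luminescent Caspase-Glo 3/7 after 30 min at room temperature.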

Experiment [12] can be described thus: Caspase-3/7 induction in CHO-K1 cells by small molecules, qHTS cell viability counter screen (AID 1346979). Also: nearly all actives have a fitted effect of over 35% in size. Also: potency is read from the fitted curve at half-maximal effect. The method in brief: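 Seeding: 1,500 CHO-K1 cells/well. Rest: 5hr, 37C. Treatment: compounds in DMSO, 16hr. Read: CellTiter-Fluor, 1hr, fluorescence.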
Experiment [13] is described as follows: Caspase-3/7 induction in CHO-K1 cells by small molecules, qHTS assay (AID 1346980). Also: nearly all actives have a fitted effect of over 15% in size. The method in brief:
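Wild-type CHO-K1 cells exposed to compounds for 17hr at 37 C, 5% CO2. Caspase-3/7 activity then measured by Caspase-Glo 3/7 luminescence after 30min at room temperature.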

Experiment [14] in a line: Caspase-3/7 induction in HepG2 cells by small molecules, qHTS cell viability counter screen (AID 1346981). Also: nearly all actives have a fitted effect of over 30% in size. Also: potency is read from the fitted curve at half-maximal effect. The method in brief:
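Wild-type HepG2 cells, 2,000/well, settled 5 hr at 37 C, 5% CO2 before compound addition. Viability read by CellTiter-Fluor fluorescence, reagent added after 16 hr compound exposure, then 1 hr at 37C, in the same wells as the caspase read.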

For experiment [15], the target named is Nuclear receptor subfamily 1 group I member 2 (Homo sapiens) (UniProt O75469). Briefly: Human pregnane X receptor (PXR) small molecule agonists, qHTS assay (AID 1346982). Also: nearly all actives have a fitted effect of over 35% in size. Also: potency is read from the fitted curve at half-maximal effect. The method in brief: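 PXR-Luc HepG2 reporter cells (CYP3A4-driven luciferase) in 5% charcoal-stripped FBS medium, plated 5 h before compound addition, then treated 24 h at 37C. Luciferase read by ONE-Glo luminescence after 30 min at room temperature.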

Experiment [16] addresses Cytochrome P450 2D6 (Homo sapiens) (UniProt P10635). Nature of the experiment: Cytochrome P450 Family 2 Subfamily D Member 6 (CYP2D6) small molecule antagonists: luciferase reporter qHTS assay (AID 1671196). Also: nearly all actives have a fitted effect of over 50% in size. Also: potency is read from the fitted curve at half-maximal effect. An outline of the steps: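 Cell-free P450-Glo system: CYP2D6 with proluciferin substrate was pre-incubated with compound for 10 min, then reacted with NADPH regeneration for 1 h at room temperature. Luciferin product was detected after 20 min, and data were reported as relative luminescence units.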
In general terms: In a reporter assay the amount or activity of a reporter protein is the signal.

Experiment [17] concerns the target Nuclear receptor subfamily 1 group I member 2 (Rattus norvegicus) (UniProt Q9R1A7). Nature of the experiment: Rat pregnane X receptor (rPXR) activation by small molecules, qHTS assay (AID 1346983). Also: nearly all actives have a fitted effect of over 20% in size. The conditions noted are these: rPXR luciferase reporter cells, One-Glo luminescence, 24 h; max activation: stronger effect = higher value. The method in brief: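 Cell-based rPXR activation assay: rPXR cells, 2,000 per well, rested 5hr at 37 C, then exposed to compounds in DMSO for 24 hr at 37 C. Luciferase activity read by One-Glo luminescence after 30 min at room temperature.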

The target in experiment [18] is Nuclear receptor subfamily 1 group I member 2 (Homo sapiens) (UniProt O75469). Briefly: CYP3A4 induction through human pregnane X receptor (PXR) by small molecules, qHTS assay (AID 1346984). Also: nearly all actives have a fitted effect of over 40% in size. An outline of the steps: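 DPX-2 HepG2 cells carrying a PXR response element and CYP3A4-promoter luciferase construct, treated with compounds 24 hr at 37C. Then P450-Glo CYP3A4 Luciferin-IPA substrate (3uM final) for 3 hr at 37C, One-Glo added, luminescence read.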

For experiment [19] the target is unchanged. Nature of the experiment: Human pregnane X receptor (PXR) activation by small molecules, qHTS assay (AID 1346985). Also: nearly all actives have a fitted effect of over 40% in size. The method in brief:
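DPX-2 cells (HepG2 co-transfected with a PXR response element and a CYP3A4-promoter luciferase construct) were seeded at 2,000 per well, rested 5 hr at 37C, then exposed to DMSO-dissolved compounds for 24 hr. Activation was read as luciferase luminescence.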
% is scaled to controls: 0 for no effect and ±100 for the full control effect.

Cytochrome P450 2D6 (Homo sapiens), sequence (P10635 whole entry, looked up): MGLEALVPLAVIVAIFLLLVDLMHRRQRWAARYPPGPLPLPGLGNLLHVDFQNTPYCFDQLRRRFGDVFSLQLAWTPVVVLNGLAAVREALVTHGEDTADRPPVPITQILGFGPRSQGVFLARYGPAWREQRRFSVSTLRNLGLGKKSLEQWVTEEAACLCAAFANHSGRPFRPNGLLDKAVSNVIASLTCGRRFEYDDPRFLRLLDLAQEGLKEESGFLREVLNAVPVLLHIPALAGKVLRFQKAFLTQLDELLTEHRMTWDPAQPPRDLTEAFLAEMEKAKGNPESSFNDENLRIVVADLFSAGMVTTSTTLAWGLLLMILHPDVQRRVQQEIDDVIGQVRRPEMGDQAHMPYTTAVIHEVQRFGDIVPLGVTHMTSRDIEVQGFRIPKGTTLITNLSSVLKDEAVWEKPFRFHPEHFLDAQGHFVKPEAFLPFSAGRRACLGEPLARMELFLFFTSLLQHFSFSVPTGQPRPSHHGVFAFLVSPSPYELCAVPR
Nuclear receptor subfamily 1 group I member 2 (Homo sapiens), sequence (O75469 whole entry, looked up): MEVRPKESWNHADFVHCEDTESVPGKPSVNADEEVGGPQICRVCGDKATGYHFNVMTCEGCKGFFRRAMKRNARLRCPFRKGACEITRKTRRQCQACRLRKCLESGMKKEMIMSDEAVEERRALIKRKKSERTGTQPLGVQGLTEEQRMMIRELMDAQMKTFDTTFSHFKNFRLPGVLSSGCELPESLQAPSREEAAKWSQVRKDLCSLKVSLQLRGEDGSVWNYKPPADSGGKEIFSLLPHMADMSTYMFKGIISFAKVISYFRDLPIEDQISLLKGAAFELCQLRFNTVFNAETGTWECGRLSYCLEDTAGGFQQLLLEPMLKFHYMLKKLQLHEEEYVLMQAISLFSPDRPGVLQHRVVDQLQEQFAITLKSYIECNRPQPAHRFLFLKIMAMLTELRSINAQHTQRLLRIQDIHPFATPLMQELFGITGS
Thyrotropin-releasing hormone receptor (Homo sapiens), sequence (P34981 whole entry, looked up): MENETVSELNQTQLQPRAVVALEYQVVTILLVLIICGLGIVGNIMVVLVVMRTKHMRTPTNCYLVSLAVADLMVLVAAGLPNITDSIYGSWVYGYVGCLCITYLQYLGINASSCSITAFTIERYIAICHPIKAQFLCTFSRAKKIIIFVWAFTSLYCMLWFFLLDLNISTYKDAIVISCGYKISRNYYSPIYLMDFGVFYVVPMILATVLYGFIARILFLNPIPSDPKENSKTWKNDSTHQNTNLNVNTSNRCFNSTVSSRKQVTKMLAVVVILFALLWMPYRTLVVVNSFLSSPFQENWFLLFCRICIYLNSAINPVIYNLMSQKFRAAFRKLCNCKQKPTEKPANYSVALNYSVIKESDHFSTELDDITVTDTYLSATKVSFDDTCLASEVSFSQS
Progesterone receptor (Homo sapiens), sequence (P06401 whole entry, looked up): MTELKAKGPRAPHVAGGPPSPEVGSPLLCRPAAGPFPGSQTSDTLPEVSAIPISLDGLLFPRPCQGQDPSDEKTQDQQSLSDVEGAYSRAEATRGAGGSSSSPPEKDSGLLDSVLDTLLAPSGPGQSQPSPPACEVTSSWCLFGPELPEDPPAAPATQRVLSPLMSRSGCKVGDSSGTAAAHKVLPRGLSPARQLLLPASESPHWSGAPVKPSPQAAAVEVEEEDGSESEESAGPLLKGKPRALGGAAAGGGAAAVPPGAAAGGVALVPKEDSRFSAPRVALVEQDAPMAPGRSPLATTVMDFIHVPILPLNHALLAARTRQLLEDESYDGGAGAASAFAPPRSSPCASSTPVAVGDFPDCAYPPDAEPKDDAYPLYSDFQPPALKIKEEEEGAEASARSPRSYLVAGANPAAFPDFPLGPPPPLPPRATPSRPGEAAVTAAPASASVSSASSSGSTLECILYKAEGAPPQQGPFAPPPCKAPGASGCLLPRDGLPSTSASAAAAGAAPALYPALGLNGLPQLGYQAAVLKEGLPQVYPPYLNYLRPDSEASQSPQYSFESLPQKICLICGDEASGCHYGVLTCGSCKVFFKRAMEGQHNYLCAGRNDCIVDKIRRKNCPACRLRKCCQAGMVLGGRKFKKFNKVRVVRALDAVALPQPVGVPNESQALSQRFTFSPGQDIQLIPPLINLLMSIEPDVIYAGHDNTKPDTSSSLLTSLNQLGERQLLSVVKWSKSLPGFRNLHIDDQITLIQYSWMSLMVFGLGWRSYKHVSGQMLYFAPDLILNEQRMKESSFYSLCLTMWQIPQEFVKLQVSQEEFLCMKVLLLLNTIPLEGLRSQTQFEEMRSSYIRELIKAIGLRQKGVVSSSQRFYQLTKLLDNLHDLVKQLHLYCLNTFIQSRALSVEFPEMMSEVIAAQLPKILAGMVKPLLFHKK
Nuclear receptor subfamily 1 group I member 2 (Rattus norvegicus), sequence (Q9R1A7 whole entry, looked up): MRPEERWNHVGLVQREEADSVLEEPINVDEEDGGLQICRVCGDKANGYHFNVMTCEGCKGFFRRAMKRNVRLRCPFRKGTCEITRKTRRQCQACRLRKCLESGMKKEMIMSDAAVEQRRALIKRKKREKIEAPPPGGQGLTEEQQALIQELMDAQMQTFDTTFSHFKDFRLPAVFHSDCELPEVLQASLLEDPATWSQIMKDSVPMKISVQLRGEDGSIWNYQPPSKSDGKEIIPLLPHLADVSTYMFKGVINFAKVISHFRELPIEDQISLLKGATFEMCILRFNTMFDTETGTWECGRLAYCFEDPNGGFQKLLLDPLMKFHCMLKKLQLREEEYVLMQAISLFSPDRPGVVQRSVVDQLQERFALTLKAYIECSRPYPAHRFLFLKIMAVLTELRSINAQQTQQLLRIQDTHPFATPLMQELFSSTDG

For `N[C@@H](Cc1c[nH]c2ccccc12)C(=O)O`, the Potency entry in experiment [1], in experiment [2], in [3], in experiment [4], in experiment [5] and in [6] was “inactive” each time. Further, the Potency entry in experiment [7], in experiment [9], in experiment [10], in experiment [11], in [12] and in [14] was “inactive” in each case. In addition, in experiment [15], the Potency entry was “inactive”. Besides, the compound was classed as inactive in experiment [8] and in experiment [13]. In addition, the Potency in experiment [16] is 35.6 µM (active) and inactive.
For the compound `COc1cc(C=O)ccc1O`, the Potency entry in [1], in experiment [2], in experiment [3], in experiment [4], in experiment [5] and in [6] was “inactive” throughout. Besides, the Potency entry in [7], in experiment [9], in [10], in [12], in experiment [14] and in experiment [15] was “inactive” each time. In addition, the Potency result in experiment [16] was “inactive”. In addition, the compound was classed as inactive in experiment [8] and in [13].
Consider `O=C1CCCCCN1`, for which the Potency entry in experiment [1], in [2], in experiment [3], in experiment [4], in experiment [5] and in experiment [6] was “inactive” in each case. In addition, the Potency result in [7], in experiment [11], in [14], in [15] and in experiment [16] was “inactive” throughout. For the same compound, the call in [8] and in [13] was inactive. The Potency in experiment [10] is 7.08 µM (active) and inactive; in [12], 1.73 µM (active) and inactive.
Take `NC(N)=NC(N)=NCCc1ccccc1`: the Potency entry in experiment [1], in experiment [2], in experiment [3], in experiment [6], in experiment [7] and in [11] was “inactive” each time. In addition, the Potency entry in experiment [12], in experiment [14], in experiment [15], in [18] and in experiment [19] was “inactive” each time. Moreover, the compound was classed as inactive in [8] and in experiment [13]. In [17], the max activation was -11.7% (inactive) and -9.14% (inactive). The Potency in experiment [16] is 5 µM (active) and 10 µM (active) and 8.71 µM (active).
As for `C[C@]12C[C@H](O)[C@H]3[C@@H](CCC4=CC(=O)CC[C@@]43C)[C@@H]1CC[C@@H]2C(=O)CO`, the Potency result in experiment [1], in experiment [3], in experiment [4], in experiment [6], in experiment [7] and in [10] was “inactive” each time. The Potency entry in experiment [12], in experiment [14], in experiment [18], in experiment [19] and in experiment [16] was “inactive” throughout. The Potency is 0.971 µM (active) in experiment [2]; 8.65 µM (active) and 38.6 µM (active) in experiment [15]. In addition, the compound was called inactive in [8] and in experiment [13]. For the same compound, the max activation in experiment [17] was -5.48% (inactive).
Take `OC[C@@H](O)[C@@H](O)[C@H](O)[C@H](O)CO`: the Potency result in [1], in experiment [2], in [3], in [4], in [5] and in [6] was “inactive” throughout. Also, the Potency result in experiment [7], in experiment [10], in [12], in experiment [14], in experiment [15] and in [18] was “inactive” throughout. The Potency result in experiment [19] and in [16] was “inactive” each time. Besides, the compound was called inactive in [8] and in experiment [13]. Also, the max activation in [17] was -0.524% (inactive).
As to `O=[N+]([O-])c1ccc(O)cc1`, the Potency was 56.6 µM (active) and 43.3 µM (active) and 48.6 µM (active) in [1]; 44.7 µM (active) and 48.6 µM (active) in experiment [10]; 56.6 µM (active) and 54.5 µM (active) and 48.6 µM (active) in [12]; 56.6 µM (active) and 61.1 µM (active) and 54.5 µM (active) in experiment [14]. Besides, the Potency entry in experiment [2], in experiment [3], in experiment [4], in experiment [5], in experiment [6] and in experiment [7] was “inactive” each time. The Potency entry in experiment [15] and in experiment [16] was “inactive” each time. Further, the compound was classed as inactive in experiment [8] and in experiment [13].
As for `CCCCOC(=O)CCCCCCCCC(=O)OCCCC`, the Potency result in experiment [1], in experiment [2], in experiment [3], in [4], in experiment [5] and in experiment [6] was “inactive” throughout. For the same compound, the Potency entry in experiment [7], in experiment [10], in experiment [12], in experiment [14], in experiment [15] and in [16] was “inactive” in each case. Further, the call in [8] and in [13] was inactive.
